For assay [1], the target named is Sphingosine kinase 1 (Homo sapiens) (UniProt Q9NYA1). The note with it: at 1 µM.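 Further: mean SPHK1 inhibition value reported from the GSK PKIS kinase panel screen.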
The target in assay [2] is T1, Sphingosine kinase 2 (Homo sapiens) (UniProt Q9NRA0).
T1 sequence (whole entry): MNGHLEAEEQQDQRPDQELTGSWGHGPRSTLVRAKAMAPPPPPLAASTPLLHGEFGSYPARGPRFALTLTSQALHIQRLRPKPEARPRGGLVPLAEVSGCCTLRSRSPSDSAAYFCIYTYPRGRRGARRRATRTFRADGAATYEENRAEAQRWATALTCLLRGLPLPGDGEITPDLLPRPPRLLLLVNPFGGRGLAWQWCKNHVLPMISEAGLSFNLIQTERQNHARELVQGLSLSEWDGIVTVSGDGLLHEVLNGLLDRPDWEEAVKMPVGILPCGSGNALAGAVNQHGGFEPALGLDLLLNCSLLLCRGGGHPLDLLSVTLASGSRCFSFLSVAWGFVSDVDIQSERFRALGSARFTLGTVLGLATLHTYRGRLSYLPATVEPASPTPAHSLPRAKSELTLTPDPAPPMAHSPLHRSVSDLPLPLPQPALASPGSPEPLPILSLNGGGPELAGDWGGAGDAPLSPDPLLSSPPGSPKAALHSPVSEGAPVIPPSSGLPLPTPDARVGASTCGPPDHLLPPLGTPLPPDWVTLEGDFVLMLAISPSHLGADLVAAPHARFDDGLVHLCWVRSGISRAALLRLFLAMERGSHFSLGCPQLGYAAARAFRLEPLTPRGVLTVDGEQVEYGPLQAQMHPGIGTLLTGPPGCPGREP
The note with it: at 0.1 µM.

Assay [3] addresses T1, Sphingosine kinase 2 (Homo sapiens). As to conditions: at 1 µM.
The target in assay [4] is Casein kinase II subunit alpha (Homo sapiens) (UniProt P68400). As to conditions: at 0.1 µM.
Casein kinase II subunit alpha (Homo sapiens), sequence (P68400 whole entry, looked up): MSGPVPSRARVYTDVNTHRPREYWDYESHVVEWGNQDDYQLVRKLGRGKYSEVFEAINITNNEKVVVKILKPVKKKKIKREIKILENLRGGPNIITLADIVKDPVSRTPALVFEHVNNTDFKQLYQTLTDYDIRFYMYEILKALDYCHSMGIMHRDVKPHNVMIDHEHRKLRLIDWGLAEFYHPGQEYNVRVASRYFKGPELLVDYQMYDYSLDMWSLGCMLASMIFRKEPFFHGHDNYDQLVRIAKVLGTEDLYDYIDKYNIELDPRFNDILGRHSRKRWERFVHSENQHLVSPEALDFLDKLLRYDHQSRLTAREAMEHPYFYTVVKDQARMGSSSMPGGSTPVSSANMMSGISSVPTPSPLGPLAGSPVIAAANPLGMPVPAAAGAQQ
Assay [5] has the same target. The note with it: at 1 µM.
Assay [6] deals with T2, Inhibitor of nuclear factor kappa-B kinase subunit alpha (Homo sapiens) (UniProt O15111).
T2 sequence (whole entry): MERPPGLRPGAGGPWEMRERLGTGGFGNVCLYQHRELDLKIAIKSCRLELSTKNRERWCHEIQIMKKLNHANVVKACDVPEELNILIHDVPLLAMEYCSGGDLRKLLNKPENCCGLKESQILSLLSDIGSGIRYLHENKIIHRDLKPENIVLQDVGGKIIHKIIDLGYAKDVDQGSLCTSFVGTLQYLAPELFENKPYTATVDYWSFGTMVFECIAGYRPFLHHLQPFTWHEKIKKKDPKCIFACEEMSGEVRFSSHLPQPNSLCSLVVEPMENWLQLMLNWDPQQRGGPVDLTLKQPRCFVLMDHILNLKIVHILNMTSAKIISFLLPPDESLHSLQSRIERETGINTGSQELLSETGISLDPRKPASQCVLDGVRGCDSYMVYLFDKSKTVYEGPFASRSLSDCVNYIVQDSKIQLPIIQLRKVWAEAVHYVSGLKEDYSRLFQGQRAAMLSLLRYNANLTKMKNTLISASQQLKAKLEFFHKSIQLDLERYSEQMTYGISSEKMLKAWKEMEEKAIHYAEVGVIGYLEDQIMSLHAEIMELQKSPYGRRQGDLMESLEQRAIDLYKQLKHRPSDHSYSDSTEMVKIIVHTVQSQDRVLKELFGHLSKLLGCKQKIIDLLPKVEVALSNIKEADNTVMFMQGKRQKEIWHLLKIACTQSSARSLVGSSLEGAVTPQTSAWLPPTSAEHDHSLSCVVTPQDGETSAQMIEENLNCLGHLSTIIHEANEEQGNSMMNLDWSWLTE
The note with it: at 0.1 µM.

The target of assay [7] is T2, Inhibitor of nuclear factor kappa-B kinase subunit alpha (Homo sapiens). As to conditions: at 1 µM.
In assay [8] the target is T3, Inhibitor of nuclear factor kappa-B kinase subunit beta (Homo sapiens) (UniProt O14920).
T3 sequence (whole entry): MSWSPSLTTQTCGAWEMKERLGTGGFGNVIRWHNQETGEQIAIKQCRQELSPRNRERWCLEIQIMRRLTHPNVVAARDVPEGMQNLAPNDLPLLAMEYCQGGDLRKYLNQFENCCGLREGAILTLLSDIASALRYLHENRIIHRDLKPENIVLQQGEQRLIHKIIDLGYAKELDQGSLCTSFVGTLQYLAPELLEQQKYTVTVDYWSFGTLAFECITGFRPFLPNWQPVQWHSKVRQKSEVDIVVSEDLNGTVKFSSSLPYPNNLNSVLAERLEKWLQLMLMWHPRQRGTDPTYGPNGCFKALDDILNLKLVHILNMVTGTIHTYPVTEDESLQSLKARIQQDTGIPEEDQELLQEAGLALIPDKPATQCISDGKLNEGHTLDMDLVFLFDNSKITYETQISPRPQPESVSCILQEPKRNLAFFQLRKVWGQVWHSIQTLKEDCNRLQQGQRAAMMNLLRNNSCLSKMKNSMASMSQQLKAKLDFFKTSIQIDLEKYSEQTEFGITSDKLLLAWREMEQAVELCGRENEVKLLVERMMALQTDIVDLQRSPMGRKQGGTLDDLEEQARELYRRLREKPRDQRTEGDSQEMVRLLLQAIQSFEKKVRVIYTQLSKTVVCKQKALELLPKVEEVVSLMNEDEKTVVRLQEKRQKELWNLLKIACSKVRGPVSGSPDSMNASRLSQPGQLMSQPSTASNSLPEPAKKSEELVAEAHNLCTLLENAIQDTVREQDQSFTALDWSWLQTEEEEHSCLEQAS
The note with it: at 0.1 µM.

For assay [9], the target named is T3, Inhibitor of nuclear factor kappa-B kinase subunit beta (Homo sapiens). The note with it: at 1 µM.
Assay [10] deals with T4, Inhibitor of nuclear factor kappa-B kinase subunit epsilon (Homo sapiens) (UniProt Q14164).
T4 sequence (whole entry): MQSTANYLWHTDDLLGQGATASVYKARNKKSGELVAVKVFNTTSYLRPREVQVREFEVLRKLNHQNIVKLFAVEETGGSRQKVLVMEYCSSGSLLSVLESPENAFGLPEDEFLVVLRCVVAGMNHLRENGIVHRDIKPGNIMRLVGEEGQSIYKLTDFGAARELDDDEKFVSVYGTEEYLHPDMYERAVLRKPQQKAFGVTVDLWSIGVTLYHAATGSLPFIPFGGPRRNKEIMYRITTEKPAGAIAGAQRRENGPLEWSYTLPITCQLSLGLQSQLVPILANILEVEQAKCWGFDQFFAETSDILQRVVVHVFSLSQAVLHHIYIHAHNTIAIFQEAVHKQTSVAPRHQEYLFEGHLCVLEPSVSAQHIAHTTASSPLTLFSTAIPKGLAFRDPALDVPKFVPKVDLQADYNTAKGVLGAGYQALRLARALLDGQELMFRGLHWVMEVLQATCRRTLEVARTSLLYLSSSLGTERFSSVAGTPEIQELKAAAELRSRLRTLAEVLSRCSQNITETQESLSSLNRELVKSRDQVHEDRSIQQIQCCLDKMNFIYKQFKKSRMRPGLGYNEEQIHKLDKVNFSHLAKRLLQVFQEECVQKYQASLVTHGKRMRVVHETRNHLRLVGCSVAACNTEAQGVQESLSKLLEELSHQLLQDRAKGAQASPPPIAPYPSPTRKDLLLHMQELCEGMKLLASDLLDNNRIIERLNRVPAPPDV
The note with it: at 0.1 µM.

Assay [11] deals with T4, Inhibitor of nuclear factor kappa-B kinase subunit epsilon (Homo sapiens). As to conditions: at 1 µM.
Assay [12] has as its target T5, Serine/threonine-protein kinase Nek1 (Homo sapiens) (UniProt Q96PY6).
T5 sequence (whole entry): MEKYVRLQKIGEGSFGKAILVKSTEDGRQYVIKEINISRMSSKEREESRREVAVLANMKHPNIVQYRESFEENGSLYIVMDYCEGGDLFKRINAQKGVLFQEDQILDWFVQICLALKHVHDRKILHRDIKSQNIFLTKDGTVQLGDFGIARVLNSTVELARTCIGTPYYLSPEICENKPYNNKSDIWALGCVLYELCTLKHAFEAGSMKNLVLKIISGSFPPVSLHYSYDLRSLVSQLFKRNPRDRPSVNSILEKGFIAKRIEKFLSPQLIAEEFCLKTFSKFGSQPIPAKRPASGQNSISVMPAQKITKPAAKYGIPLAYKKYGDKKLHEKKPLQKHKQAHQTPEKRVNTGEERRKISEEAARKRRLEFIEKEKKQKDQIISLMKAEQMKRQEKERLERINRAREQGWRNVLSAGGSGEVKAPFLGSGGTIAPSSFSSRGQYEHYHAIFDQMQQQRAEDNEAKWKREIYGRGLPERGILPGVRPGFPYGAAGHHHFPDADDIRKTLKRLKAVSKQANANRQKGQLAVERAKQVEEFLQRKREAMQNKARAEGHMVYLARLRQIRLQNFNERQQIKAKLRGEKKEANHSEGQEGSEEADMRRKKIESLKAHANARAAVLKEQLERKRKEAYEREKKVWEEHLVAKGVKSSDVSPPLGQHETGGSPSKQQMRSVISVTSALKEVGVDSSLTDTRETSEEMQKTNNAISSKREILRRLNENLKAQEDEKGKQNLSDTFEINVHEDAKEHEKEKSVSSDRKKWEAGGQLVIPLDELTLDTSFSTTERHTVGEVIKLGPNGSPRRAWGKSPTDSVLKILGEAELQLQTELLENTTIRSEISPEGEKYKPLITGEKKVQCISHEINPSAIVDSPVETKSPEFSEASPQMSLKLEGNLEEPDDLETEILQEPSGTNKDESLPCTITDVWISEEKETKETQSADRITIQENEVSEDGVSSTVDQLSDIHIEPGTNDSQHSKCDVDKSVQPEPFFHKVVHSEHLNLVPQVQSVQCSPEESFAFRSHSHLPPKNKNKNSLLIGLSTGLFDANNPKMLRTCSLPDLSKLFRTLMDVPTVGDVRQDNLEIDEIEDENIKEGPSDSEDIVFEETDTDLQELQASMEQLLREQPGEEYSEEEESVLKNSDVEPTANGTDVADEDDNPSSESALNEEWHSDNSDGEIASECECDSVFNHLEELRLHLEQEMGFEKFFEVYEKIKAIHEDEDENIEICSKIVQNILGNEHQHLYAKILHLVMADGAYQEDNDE
As to conditions: at 0.1 µM.

Assay [13] concerns the target T5, Serine/threonine-protein kinase Nek1 (Homo sapiens). The note with it: at 1 µM.
The target in assay [14] is T6, Serine/threonine-protein kinase Nek2 (Homo sapiens) (UniProt P51955).
T6 sequence (whole entry): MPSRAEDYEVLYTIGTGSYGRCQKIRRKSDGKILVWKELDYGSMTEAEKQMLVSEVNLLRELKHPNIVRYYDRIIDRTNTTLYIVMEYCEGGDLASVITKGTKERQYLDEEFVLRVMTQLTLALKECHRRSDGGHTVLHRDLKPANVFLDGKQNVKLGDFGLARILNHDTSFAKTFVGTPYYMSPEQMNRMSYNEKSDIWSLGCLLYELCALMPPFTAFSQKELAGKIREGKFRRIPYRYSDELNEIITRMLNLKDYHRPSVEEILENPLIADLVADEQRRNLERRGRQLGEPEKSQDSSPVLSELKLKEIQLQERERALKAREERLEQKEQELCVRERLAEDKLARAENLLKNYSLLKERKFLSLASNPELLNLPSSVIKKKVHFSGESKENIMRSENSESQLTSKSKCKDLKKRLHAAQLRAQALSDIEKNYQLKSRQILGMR
As to conditions: at 0.1 µM.

Assay [15] concerns the target T6, Serine/threonine-protein kinase Nek2 (Homo sapiens). As to conditions: at 1 µM.
In assay [16] the target is Serine/threonine-protein kinase Nek6 (Homo sapiens) (UniProt Q9HC98). As to conditions: at 0.1 µM.
Serine/threonine-protein kinase Nek6 (Homo sapiens), sequence (Q9HC98 whole entry): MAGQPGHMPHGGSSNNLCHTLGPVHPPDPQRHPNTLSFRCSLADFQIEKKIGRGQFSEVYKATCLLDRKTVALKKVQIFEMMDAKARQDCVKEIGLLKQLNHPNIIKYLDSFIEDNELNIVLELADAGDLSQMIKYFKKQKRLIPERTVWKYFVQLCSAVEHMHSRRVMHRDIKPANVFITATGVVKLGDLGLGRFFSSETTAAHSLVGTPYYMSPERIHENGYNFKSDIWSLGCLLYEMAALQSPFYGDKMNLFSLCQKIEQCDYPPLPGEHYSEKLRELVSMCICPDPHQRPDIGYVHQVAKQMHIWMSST
Assay [17] has the same target. The note with it: at 1 µM.
The target in assay [18] is Serine/threonine-protein kinase Nek7 (Homo sapiens) (UniProt Q8TDX7). The note with it: at 0.1 µM.
Serine/threonine-protein kinase Nek7 (Homo sapiens), sequence (Q8TDX7 whole entry, looked up): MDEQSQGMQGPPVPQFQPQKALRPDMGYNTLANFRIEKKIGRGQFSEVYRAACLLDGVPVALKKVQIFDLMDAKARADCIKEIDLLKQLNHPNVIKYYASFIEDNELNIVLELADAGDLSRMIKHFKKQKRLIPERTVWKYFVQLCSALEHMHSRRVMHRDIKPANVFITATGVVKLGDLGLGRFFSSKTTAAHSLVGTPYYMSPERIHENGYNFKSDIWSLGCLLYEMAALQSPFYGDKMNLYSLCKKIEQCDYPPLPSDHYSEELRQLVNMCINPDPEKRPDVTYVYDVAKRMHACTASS
Assay [19] has the same target. As to conditions: at 1 µM.
Assay [20] addresses T7, Serine/threonine-protein kinase Nek9 (Homo sapiens) (UniProt Q8TD19).
T7 sequence (whole entry): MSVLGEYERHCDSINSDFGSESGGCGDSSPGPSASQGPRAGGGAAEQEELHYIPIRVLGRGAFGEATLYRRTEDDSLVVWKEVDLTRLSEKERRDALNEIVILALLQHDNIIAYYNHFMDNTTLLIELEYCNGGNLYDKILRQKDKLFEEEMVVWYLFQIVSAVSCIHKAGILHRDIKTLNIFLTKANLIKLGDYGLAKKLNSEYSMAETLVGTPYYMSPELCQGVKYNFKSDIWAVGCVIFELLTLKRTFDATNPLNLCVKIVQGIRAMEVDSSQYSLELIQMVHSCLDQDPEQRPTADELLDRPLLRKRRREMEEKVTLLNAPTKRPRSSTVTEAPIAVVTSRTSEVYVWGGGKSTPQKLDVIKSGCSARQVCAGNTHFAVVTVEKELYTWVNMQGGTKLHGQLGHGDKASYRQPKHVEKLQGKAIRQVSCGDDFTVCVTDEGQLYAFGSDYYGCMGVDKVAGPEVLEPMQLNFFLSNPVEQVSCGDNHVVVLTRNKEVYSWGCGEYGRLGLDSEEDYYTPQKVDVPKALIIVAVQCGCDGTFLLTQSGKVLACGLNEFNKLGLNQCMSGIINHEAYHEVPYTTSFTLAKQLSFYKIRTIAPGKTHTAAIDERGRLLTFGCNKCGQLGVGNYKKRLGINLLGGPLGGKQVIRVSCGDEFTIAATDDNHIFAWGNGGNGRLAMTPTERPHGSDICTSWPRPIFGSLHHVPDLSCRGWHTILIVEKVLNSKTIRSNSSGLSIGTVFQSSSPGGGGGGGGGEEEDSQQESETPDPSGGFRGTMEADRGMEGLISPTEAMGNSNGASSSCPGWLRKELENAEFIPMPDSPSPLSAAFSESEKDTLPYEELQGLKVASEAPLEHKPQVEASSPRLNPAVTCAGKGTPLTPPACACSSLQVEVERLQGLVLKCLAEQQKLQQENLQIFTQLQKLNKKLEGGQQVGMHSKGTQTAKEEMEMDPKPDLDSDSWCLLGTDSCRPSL
As to conditions: at 0.1 µM.

SMILES strings stand for the structures.

Sphingosine kinase 1 (Homo sapiens), sequence (Q9NYA1 whole entry): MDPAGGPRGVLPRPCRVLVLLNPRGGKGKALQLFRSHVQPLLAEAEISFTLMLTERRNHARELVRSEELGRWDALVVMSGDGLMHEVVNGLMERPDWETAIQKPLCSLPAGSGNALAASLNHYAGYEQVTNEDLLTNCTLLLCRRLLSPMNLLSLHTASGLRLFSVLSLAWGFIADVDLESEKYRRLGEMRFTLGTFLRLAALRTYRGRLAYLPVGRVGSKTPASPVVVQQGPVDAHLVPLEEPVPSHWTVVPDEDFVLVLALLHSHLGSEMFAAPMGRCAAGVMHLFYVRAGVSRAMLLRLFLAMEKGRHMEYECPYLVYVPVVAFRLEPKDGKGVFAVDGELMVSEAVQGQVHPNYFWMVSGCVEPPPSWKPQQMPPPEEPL

The term inhibition denotes the change of the read-out against control, counted positive when it falls. In the case of `COC(=O)c1sc(-n2cnc3cc(OC)c(OC)cc32)cc1OCc1ccccc1C(F)(F)F`, the inhibition in [1] is 1.91%; in [2], 0.14%; in [3], -2.19%; in [4], 0.66%; in assay [5], -0.18%; in assay [6], 3.9%. In addition, the inhibition stood at 5.32% in [7]; 5.59% in [8]; 4.11% in assay [9]; 3.88% in assay [10]; 8.59% in [11]; 2.43% in assay [12]. Further, the inhibition in assay [13] was 0.28%; in [14] it was 4.46%; in assay [15], 3.83%; in [16], -0.01%; in assay [17], -1.32%; in assay [18] it was 6.92%. The inhibition in assay [19] turned out to be 4.66%; in assay [20], 6.87%.

The values above are taken from ChEMBL document CHEMBL1961873, “Compounds: GSK PKIS; Assays: Nanosyn kinase panel” (2012).
